Compound activity from PubChem.
p53 reactivation: re-activators of mutant p53. H1299 p53-A138V BP100-luciferase reporter, luminescence, 24 h. Potency, µM (titrated, usually from 92.2 µM), without a hit: at the highest dose activity change, positive = activation, most hits filed as activators. hit rate 0.063% among 320,000. AID 504706; further: potency means the concentration at half of the fitted maximal effect; % of control where 0% means no effect; nearly all actives have a fitted effect of over 45% in size
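p53-null H1299 cells stably carrying temperature-sensitive p53-A138V and a BP100-luciferase reporter were pinned with compounds (4-point, 1:5 series) and held 24 hrs at 37 deg C. Luminescence was read 10 min after detection reagent.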
Mito fusion act: mitochondrial division inhibition or fusion activation | Potency, µM (doses to about 46.1 µM), for inactives: top-dose growth rescue (activation), hits mostly activators | AID 485298 | hit rate 0.23% among 320,000 | S. cerevisiae fusion-defective mutant growth rescue, CellTiterGlo 48 h; further: potency means the concentration at half of the fitted maximal effect; % of control where 0% means no effect; nearly all actives have a fitted effect of over 45% in size
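S. cerevisiae fusion-defective temperature-sensitive mutants (e.g. fzo1-1, mgm1-5) grown 48 h at 37C in YPEG (ethanol/glycerol non-fermentable) medium with 23 nl compound per well; growth rescue read as CellTiterGlo luminescence.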
ClpP mod: qHTS Assay for Activators of ClpP; ATP-dependent Clp protease proteolytic subunit (Bacillus subtilis (strain 168)), P80244; purified B. subtilis ClpP, FRET peptide cleavage, 20 min; Potency, µM (titrated, usually from 57.5 µM), for the others: top-dose activity change, negative = active; hit rate 1.9% among 340,000; active means well fitted falling curve with a large enough effect; inconclusive means small, poorly fitted or top-dose-only effect; inactive means no such curve, though single readings can be large or run the other way; further: potency means the concentration at half of the fitted maximal effect; the source files actives as falling curves though it sought activators and does not explain the sign; nearly all actives have a fitted effect of over 65% in size
Target sequence (P80244 whole entry, looked up): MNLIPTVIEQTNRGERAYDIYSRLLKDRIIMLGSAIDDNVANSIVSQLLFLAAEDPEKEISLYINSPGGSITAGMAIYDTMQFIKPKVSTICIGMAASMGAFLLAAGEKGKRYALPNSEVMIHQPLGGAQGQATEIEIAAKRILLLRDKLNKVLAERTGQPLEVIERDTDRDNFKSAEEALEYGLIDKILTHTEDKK
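Buffer: 100 mM Tris/HCl pH8, 100 mM KCl, 0.05% low protease BSA, 2.5% glycerol, 0.01% Tween-20. ClpP 10 microg/mL final; 20 min RT; delta FRET normalized to ADEP and DMSO controls.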
Giardia killer: Giardia lamblia killing; Giardia lamblia trophozoite viability; activity change, % at 7.66 µM, hits read low; hit rate 0.15% among 340,000; AID 540267; in the data active means activity change below about -80%; inconclusive means between about -30% and that limit;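 further: parasites exposed to compound for two days anaerobically before the ATP read; on the % scale 0 is the no-effect control and ±100 the full control effect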
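Compounds were tested on trophozoites seeded at 100 cells/well and held 48 hrs at 37 deg C anaerobically. An ATP-based luminescent kit measured the remaining live cells.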
uPA generation: blocks generation of uPA at the cell surface; cell surface uPA generation assay, qHTS; Potency, µM (titrated, usually from 38.3 µM), for inactives: at the highest dose activity change, negative = inhibition, actives largely listed as inhibitors; hit rate 0.31% among 330,000; AID 540303; active means well fitted inhibition curve with a large enough effect; inconclusive means small, poorly fitted or top-dose-only effect; inactive means no such curve, though single readings can be large or run the other way; tested in mouse RAW 264.7 cells; further: potency means the concentration at half of the fitted maximal effect; on the % scale 0 is the no-effect control and ±100 the full control effect; nearly all actives have a fitted effect of over 55% in size
B2AR arrestin: agonists driving beta-arrestin recruitment to human beta2-adrenergic receptor; Potency, µM (doses to about 46.1 µM), without a hit: at the highest dose activation, hits mostly activators; beta-arrestin recruitment to beta2AR, cell-based reporter; P07550; hit rate 0.02% among 330,000; AID 492947;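 further: potency means the concentration at half of the fitted maximal effect; 0% = DMSO controls and full agonism = EC100 isoproterenol or metaproterenol; nearly all actives have a fitted effect of over 65% in size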
Target sequence (P07550 whole entry, looked up): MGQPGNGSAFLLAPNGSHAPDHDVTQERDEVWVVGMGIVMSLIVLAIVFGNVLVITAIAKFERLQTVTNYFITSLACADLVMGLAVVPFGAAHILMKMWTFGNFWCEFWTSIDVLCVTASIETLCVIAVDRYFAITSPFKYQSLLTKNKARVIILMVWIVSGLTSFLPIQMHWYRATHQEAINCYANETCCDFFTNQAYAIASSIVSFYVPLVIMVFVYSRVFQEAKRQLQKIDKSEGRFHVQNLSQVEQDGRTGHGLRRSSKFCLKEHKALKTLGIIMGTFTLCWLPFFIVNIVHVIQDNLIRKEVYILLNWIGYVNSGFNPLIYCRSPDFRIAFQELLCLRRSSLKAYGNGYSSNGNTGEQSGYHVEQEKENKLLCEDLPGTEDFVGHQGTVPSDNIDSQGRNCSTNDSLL
The depositor's hits bear a star; ! = not active in a repeat. In the library only some 2.1% were active in any assay of this set; here they are far more common. Unless noted, the call rests on the fitted dose curve; in most records, active means well fitted curve in the direction sought with a large enough effect; inconclusive means small, poorly fitted or top-dose-only effect, or another doubt; inactive means no such curve, though single readings can be large; an effect the other way counts as inactive or inconclusive.

Screening CCOC(=O)c1c(NC(=O)/C=C/c2ccccc2)sc2c1CCCC2 returned ClpP mod -0.4%.
Screening CCN(CC)c1ccc(-c2nn3c(-c4n[nH]c5c4CCC5)nnc3s2)cc1 returned p53 reactivation -0.3%, Mito fusion act -3.4%, ClpP mod 28.2µM*, Giardia killer -9.7, uPA generation -10.9% and B2AR arrestin 0.3%.
Screening NC(=O)C1CCN(C(=S)c2ccc(-c3ccc(Br)cc3)o2)CC1 returned p53 reactivation 19.0%, Mito fusion act 0.9%, Giardia killer 13.0, uPA generation -1.4% and B2AR arrestin -0.1%.
Screening CCCOC1CCCN(C(=O)CCc2nnc(-c3ccc4c(c3)OCO4)o2)C1 (centres undefined) returned p53 reactivation inconclusive, Mito fusion act 0.1%, ClpP mod 20µM*, Giardia killer -2.1, uPA generation 4.7% and B2AR arrestin -0.3%.
Screening Cc1ccc(C)c(NC(=O)CN2C(=O)c3cccc4cccc2c34)c1 returned ClpP mod -2.0%.
COc1ccc(CCN=c2c([N+](=O)[O-])nn(-c3cccc(C)c3)n2O)cc1OC was read as p53 reactivation inconclusive, Mito fusion act 0.6%, ClpP mod 1.2%, Giardia killer inconclusive, uPA generation -91.1% and B2AR arrestin 0.1%.
CCCS(=O)(=O)c1c(S(=O)(=O)CCC)c2cc(CC)ccn2c1C(=O)c1ccc(Cl)cc1 was read as ClpP mod -1.8%.
O=C(Nc1ccccc1C(=O)OCc1cc(=O)n2c3c(sc2n1)CCCC3)c1cccc(Cl)c1 was read as ClpP mod 4.8%.
`CC(C)Cc1nc2oc3c(NCCCN4CCOCC4)ncnc3c2c2c1CCC2` gave p53 reactivation 2.2%, Mito fusion act -2.2%, ClpP mod inconclusive, Giardia killer 4.0 and B2AR arrestin -0.2%.
For COC(=O)c1ccccc1NC(=O)c1ccc(COc2cc(C)cc(C)c2)o1 the results were p53 reactivation 15.5%, Mito fusion act 12.6%, ClpP mod 20µM*!, Giardia killer 17.2, uPA generation 3.0% and B2AR arrestin -0.2%.
`Cc1ccc(-n2nnnc2CNC(=O)c2cc(C(F)(F)F)cc(C(F)(F)F)c2)cc1C` gave ClpP mod 0.9%.
For Cc1ccc(-c2nc3cnccn3c2Nc2ccc(C(C)C)cc2)o1 the results were ClpP mod -9.1% and Giardia killer -22.3.
Cc1ccc(C2=NCCn3c2c2ccc(C(F)(F)F)cc2[n+]3[O-])cc1 was read as p53 reactivation -1.6%, Mito fusion act 12.1%, ClpP mod 1.5%, Giardia killer -84.1*, uPA generation -3.8% and B2AR arrestin 0.0%.
For O=C(CSc1nc2ccccc2o1)N1N=C(c2cccs2)CC1c1ccc(F)cc1 (centres undefined) the results were p53 reactivation 1.1%, Mito fusion act -5.4%, ClpP mod 31.6µM*, Giardia killer 16.5, uPA generation -0.7% and B2AR arrestin 0.0%.
`O=c1oc2c(F)cc(F)cc2cc1S(=O)(=O)c1ccc(F)cc1` gave ClpP mod 22.4µM*.
For COc1ccc(-c2oc3ncn4nc(COc5c(C)cccc5C)nc4c3c2-c2ccc(OC)cc2)cc1 the results were ClpP mod 3.8%.
`O=C(CCc1ccccc1)NC(=S)Nc1ccc(S(=O)(=O)N2CCOCC2)cc1` gave p53 reactivation 7.8%, Mito fusion act 20.6%, ClpP mod 10µM*, Giardia killer -2.5, uPA generation -5.0% and B2AR arrestin -0.9%.
CC(C)(C)OC(=O)NCCCCCNC(=O)c1[nH]cnc1C(=O)Nc1ccc(Cl)cc1 was read as p53 reactivation -14.5%, Mito fusion act -33.9%, ClpP mod -11.5%, Giardia killer 37.7, uPA generation 6.31µM* and B2AR arrestin 0.0%.
`CC(=O)N1CCC2(CC1)C/C(=N\NC(=S)Nc1ccccc1F)c1cc(O)ccc1O2` gave p53 reactivation -0.5%, Mito fusion act -5.3%, ClpP mod 25.1µM*, Giardia killer -7.8, uPA generation 4.2% and B2AR arrestin -0.1%.
For CCC(=O)N1c2ccc(S(=O)(=O)N3CCCCCC3)cc2CC1C (centres undefined) the results were ClpP mod -2.3%.
For O=c1[nH]c2cc3c(cc2cc1CN(Cc1cccs1)Cc1nnnn1Cc1ccco1)OCCO3 the results were p53 reactivation -1.1%, Mito fusion act 1.8%, ClpP mod inconclusive, Giardia killer -10.6, uPA generation -5.7% and B2AR arrestin 0.9%.
For Cc1ccc(N2C(=O)C(CN3CCCCC3)C2c2ccccc2)cc1 (centres undefined) the results were p53 reactivation 6.9%, Mito fusion act 0.7%, ClpP mod 15.8µM*, Giardia killer 6.1 and B2AR arrestin -0.2%.
Screening CC1(C)Cc2nc3oc4c(N(CCO)Cc5ccccc5)ncnc4c3cc2CO1 returned p53 reactivation -14.1%, Mito fusion act 5.3%, ClpP mod 14.1µM*, Giardia killer 3.0, uPA generation -0.6% and B2AR arrestin -0.4%.
For Cc1ccc(S(=O)(=O)c2cn(Cc3ccccc3)c3cc(N4CCCC4)c(F)cc3c2=O)cc1C the results were ClpP mod 12.6µM*.
COc1cccc(CNC(=O)c2ccc3nc(-c4ccc(F)cc4)c(-c4ccc(F)cc4)nc3c2)c1 was read as ClpP mod 3.8%.
O=C(Nc1ccc(OCC(=O)N2CCOCC2)cc1)Nc1cccc(Cl)c1 was read as p53 reactivation 5.1%, Mito fusion act -9.1%, ClpP mod 11.2µM*, Giardia killer -7.7, uPA generation 6.5% and B2AR arrestin 0.3%.
`CC(=O)Nc1cccc(-c2cn3ccc(C)cc3n2)c1` gave p53 reactivation 2.3%, Mito fusion act 10.7%, ClpP mod 3.5%, Giardia killer -25.2, uPA generation inconclusive and B2AR arrestin -0.2%.
`COC(=O)c1[nH]c2cc(C)ccc2c1NC(=O)CN1CCOCC1` gave p53 reactivation -3.2%, Mito fusion act 2.3%, Giardia killer -11.8, uPA generation 1.0% and B2AR arrestin -0.5%.
`COc1ccc(CCNC(=O)c2nc(-c3ccc(Cl)cc3)n3c2CCCCC3)c(OC)c1` gave ClpP mod -17.6%.
`Cc1cnc([N+](=O)[O-])n1CCOC(=O)NC(=O)c1cccc(F)c1` gave p53 reactivation 0.6%, Mito fusion act -0.3%, ClpP mod 2.2%, Giardia killer inconclusive, uPA generation -0.1% and B2AR arrestin 0.3%.
For COc1ccc(NC(=O)OCCn2c([N+](=O)[O-])cnc2C)cc1 the results were p53 reactivation -2.5%, Mito fusion act -2.9%, Giardia killer -86.6*, uPA generation 2.7% and B2AR arrestin -0.5%.
